According to PubChem BioAssay:
Where “and” joins values, the source holds several entries; their conditions need not be identical. Identical values can stand only once. Calls of active or inactive are those of the source.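 The calls were made as follows, unless noted: active = thallium flux through the channel raised or lowered by more than 3 SD from vehicle-only wells, actives on both sides; inactive = the rest.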

Key:
[1] = Wnt pathway potentiators raising nuclear beta-catenin – imaging, WNT3A-conditioned medium, mouse C2C12, NPC library, primary screen (AID 1117326; in the data active = nuclear beta-catenin stimulation mostly above about 4.2%, no sharp cut-off; inactive = mostly below about 10%); conditions: stronger effect = higher value
[2] = stimulators of insulin release from INS-1E, primary screen, cell-based, 5 mM glucose, NPC library (AID 1117329;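 active = compound raises insulin release from rat beta cells at 5 mM glucose, no numeric limit stated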); conditions: rat INS-1E insulin secretion, at 10 µM, stronger effect = higher value
[3] = growth inhibition of GSK3B-pretreated HCT116 cells – cell-based, CellTiter-Glo, 0.2 to 20 µM (AID 1117336;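 active = compounds lowering colon cancer cell viability after pretreatment blocking the GSK3B kinase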); conditions: HCT116 viability after GSK3B inhibitor, at 20 µM, stronger effect = higher value
[4] = inhibition of endothelial tube formation, primary screen, imaging, VEGF stimulated, CD31 staining, tube area, NPC library (AID 1117340;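 active = compound that reduces growth-factor-driven endothelial tube area in a mixed cell culture, no cutoff stated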); conditions: VEGF-stimulated ADSC/ECFC co-culture, at 10 µM, stronger effect = higher value
[5] = GLP1 release stimulators, primary, NCI-H716, NPC library (AID 1117341;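 active = compound raises GLP1 secretion from the human gut endocrine cells, with no numeric limit stated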); conditions: NCI-H716 cells, at 10 µM, stronger effect = higher value
[6] = HCT116 colon cancer cell growth inhibition, primary screen, CellTiter-Glo luminescence, NPC library (AID 1117342;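 active = compounds that lower survival of HCT116 colon cancer cells in the luminescence readout, no numeric limit stated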); conditions: at 20 µM (top of the series)
[7] = reduced SW480 viability measured with CellTiter-Glo, NPC library, primary (AID 1117343;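 active = compounds that lower viability of the colon cancer cells in the luminescence readout, with no numeric limit stated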); conditions: CellTiter-Glo luminescence; at 20 µM (top of the series)
[8] = NPC library primary testing for decreased DLD-1 cell viability via CellTiter-Glo (AID 1117346;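 active = compounds that lower survival of DLD-1 colon cancer cells in the luminescence readout, no cutoff given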); conditions: DLD-1 viability, CellTiter-Glo luminescence; at 20 µM (top of the series)
[9] = biological target: 6-phosphogluconate dehydrogenase, decarboxylating (Homo sapiens) (UniProt P52209); assay: inhibition of human phosphogluconate dehydrogenase – biochemical, recombinant enzyme, NADPH absorbance, primary screen (AID 1159550;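 active = at least 20% inhibition of 6-phosphogluconate dehydrogenase activity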); conditions: recombinant 6PGD, NADPH absorbance 341 nm; at 10 µM; stronger effect = higher value
Sequence of 6-phosphogluconate dehydrogenase, decarboxylating (Homo sapiens) (P52209 whole entry, looked up): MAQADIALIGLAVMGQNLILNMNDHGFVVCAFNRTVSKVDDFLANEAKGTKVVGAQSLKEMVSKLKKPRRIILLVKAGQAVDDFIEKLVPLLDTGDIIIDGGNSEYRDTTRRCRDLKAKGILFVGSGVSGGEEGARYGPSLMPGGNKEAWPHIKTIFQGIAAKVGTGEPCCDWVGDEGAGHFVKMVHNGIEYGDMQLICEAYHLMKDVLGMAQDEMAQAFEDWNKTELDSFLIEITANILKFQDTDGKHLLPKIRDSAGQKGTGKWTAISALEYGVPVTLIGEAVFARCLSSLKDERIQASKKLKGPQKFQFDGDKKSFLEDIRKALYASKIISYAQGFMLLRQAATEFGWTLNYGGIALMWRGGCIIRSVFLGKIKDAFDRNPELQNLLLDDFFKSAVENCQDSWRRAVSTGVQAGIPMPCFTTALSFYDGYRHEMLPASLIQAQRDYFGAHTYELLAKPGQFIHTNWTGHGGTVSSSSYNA

[10] = modulation of C. elegans fzo-1 (AID 1259413; call rule not given here;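 also: fzo-1 mutant C. elegans worms in liquid wells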); conditions: C. elegans fzo-1 modulator screen, mean read-out; stronger effect = higher value
[11] = EMT-state selective cytotoxicity in co-culture – imaging, PC-3E GFP, TEM4-18 mCherry, primary screen (AID 1345086;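 active = compounds killing one labelled cell type while sparing the other, by normalised counts and ratio limits, not self-fluorescent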;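 as to all read-outs here: cells exposed to compound for 72 h before imaging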;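 as to red/green cell ratio (normalised): normalised mesenchymal count divided by normalised epithelial count so high means epithelial killing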); conditions: PC-3E GFP / TEM4-18 mCherry co-culture, imaging cell counts, at 1 µM; for red/green cell ratio (normalised): actives lie on both sides, counts scaled to control wells, 1 = unselective
[12] = MELAS cybrid and Rieske KO viability enhancers – cell-based, MELAS cybrids, Rieske KO mouse fibroblasts, CellTiter-Glo, primary screen (AID 1508586;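 active = mean z-score across replicates of 1.96 or higher in either the MELAS or the Rieske mutant cell line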;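 also: z relative to plate mean and SD of compound and empty wells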); conditions: low glucose
[13] = biological target: NAD(+) hydrolase SARM1 (Homo sapiens) (UniProt Q6SZW1); assay: blocking NAD cleavage by SARM1 SAM-TIR – cell lysate, NAD-Glo luminescence (AID 1508614;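 active = compound whose remaining NAD level is above about 45 nM, limit read from the data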;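 also: higher remaining NAD means stronger inhibition of SARM1 NADase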); conditions: SAM-TIR HEK293T lysate NADase, at 1 µM, stronger effect = higher value
Sequence of NAD(+) hydrolase SARM1 (Homo sapiens) (Q6SZW1 whole entry, looked up, the tested form may be a part): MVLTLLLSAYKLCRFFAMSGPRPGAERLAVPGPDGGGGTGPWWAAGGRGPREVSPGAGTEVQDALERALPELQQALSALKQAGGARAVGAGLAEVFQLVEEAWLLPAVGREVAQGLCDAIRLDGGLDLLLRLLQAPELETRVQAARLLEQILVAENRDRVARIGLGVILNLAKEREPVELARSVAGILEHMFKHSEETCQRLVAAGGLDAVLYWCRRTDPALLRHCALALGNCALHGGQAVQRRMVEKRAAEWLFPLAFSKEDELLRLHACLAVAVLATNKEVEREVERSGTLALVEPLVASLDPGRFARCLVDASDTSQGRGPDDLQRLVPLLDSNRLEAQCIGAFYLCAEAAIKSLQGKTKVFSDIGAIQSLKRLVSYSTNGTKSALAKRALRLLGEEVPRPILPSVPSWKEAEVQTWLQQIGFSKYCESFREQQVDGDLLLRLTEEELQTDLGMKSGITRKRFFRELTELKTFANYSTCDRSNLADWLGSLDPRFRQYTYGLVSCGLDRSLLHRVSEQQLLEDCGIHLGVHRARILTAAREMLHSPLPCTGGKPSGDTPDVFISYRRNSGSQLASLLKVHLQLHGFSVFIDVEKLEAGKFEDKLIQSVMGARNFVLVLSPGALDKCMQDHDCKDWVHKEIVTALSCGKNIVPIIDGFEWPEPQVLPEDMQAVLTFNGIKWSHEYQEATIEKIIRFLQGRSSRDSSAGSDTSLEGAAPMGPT

[14] = biological target: Mitogen-activated protein kinase 7 (Homo sapiens) (UniProt Q13164); assay: Gal4-ERK5 driven luciferase induction – cell-based, HTS, primary screen (AID 1508626;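 active = luciferase signal above three times the same-plate solvent-only control wells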;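 also: luciferase driven by Gal4-ERK5 fusion binding five Gal4 sites before minimal TATA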); conditions: HeLa Gal4-ERK5 transactivation, 18 h, at 5 µM, stronger effect = higher value
Sequence of Mitogen-activated protein kinase 7 (Homo sapiens) (Q13164 whole entry, looked up, the tested form may be a part): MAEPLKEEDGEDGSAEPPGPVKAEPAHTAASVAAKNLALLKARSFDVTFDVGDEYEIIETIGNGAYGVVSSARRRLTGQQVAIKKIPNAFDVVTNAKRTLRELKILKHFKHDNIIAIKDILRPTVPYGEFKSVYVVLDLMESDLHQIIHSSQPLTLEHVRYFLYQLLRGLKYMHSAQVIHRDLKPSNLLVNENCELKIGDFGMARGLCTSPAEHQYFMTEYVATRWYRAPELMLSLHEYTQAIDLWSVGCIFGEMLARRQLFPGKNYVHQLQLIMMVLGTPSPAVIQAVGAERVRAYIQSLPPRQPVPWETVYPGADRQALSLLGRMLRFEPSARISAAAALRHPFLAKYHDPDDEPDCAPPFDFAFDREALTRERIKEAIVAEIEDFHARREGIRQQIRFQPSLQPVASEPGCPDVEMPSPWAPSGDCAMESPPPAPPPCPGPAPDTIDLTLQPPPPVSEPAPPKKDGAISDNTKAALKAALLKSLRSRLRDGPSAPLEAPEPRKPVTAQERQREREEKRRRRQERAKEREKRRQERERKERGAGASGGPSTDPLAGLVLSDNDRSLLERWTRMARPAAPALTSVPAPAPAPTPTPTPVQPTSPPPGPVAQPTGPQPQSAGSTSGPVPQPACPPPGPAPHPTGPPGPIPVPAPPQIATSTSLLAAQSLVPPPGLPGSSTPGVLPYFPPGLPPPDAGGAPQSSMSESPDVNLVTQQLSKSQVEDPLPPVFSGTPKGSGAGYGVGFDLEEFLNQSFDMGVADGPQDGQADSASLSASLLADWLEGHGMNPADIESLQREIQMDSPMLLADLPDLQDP

F380Y = assay: BK channel mutant inhibitors and activators – cell-based, U2OS BacMam, thallium flux, beta subunits, selectivity assay, profiling panel (AID 1259406); conditions: U2OS BacMam BK variants, at 30 µM;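 also: initial slope of Thallos dye fluorescence rise after thallium is added; log ratio against the mean of 0.3% DMSO vehicle wells on the same plate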
F380Y/beta1 = assay: as above; conditions: U2OS BacMam BK variants, at 30 µM
F380Y/beta2Delta = assay: as above; conditions: U2OS BacMam BK variants, at 30 µM
[15] = viability loss with induced miR-34 in A549 – imaging, A549 dox-inducible miR-34, nuclei and caspase counts, primary screen (AID 1347080;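 active = compounds whose cell count with miR-34 switched on is under 0.7 times the count with it off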); conditions: A549 miR-34 inducible, Hoechst nuclei count, 48 h
[16] = measured here: epithelial PC-3E GFP cell survival
[17] = measured here: mesenchymal TEM4-18 mCherry cell survival
[18] = MELAS cybrid survival, CellTiter-Glo 48 h, stronger effect = higher value
[19] = Rieske KO mouse fibroblast survival, CellTiter-Glo 72 h

CC(C[N+](C)(C)C)OC(N)=O (configuration not stated)
1.15: normalised cell number [11, 16]
-1.3%: nuclear beta-catenin stimulation ([1]; stimulation, at 2 µM)
0.843 and -0.822 and 0.416: z-score [12, 19]
1.11: normalised cell number [11, 17]
inactive: nuclear beta-catenin stimulation ([1]; at 10 µM) -0.5% | insulin secretion stimulation [2] 0.3% | viability decrease [3] -5.9% | tube area decrease [4] -10% | GLP1 secretion stimulation [5] 0.5% | inhibition of viability [6] -0.4% | viability decrease (inhibition) [7] -11.8% | viability decrease (inhibition) [8] -7.3% | inhibition [9] -9.2% | mean signal [10] 276 | red/green cell ratio (normalised) [11] 0.97 | z-score [12, 18] -0.399 and 0.646 and 0.598 | remaining NAD [13] 10 nM | luciferase signal [14] 56 AU | log fold change Tl+ flux (F380Y) 0.0115 | log fold change Tl+ flux (F380Y/beta1) 0.0306 | log fold change Tl+ flux (F380Y/beta2Delta) -0.0155

CC(COc1ccccc1)N(CCCl)Cc1ccccc1 (configuration not stated)
-0.3%: nuclear beta-catenin stimulation ([1]; stimulation, at 2 µM)
1.43: normalised cell number [11, 17]
inactive: nuclear beta-catenin stimulation ([1]; at 10 µM) 1.1% | insulin secretion stimulation [2] 2.8% | viability decrease [3] -32.1% | tube area decrease [4] 7% | GLP1 secretion stimulation [5] 3.8% | inhibition of viability [6] -3.6% | viability decrease (inhibition) [7] 13% | viability decrease (inhibition) [8] -2.9% | inhibition [9] 0.0837% | mean signal [10] 239 | red/green cell ratio (normalised) [11] 1.22 | z-score [12, 18] -0.333 and -0.71 and -0.596 | remaining NAD [13] 10 nM | luciferase signal [14] 68 AU | log fold change Tl+ flux (F380Y) -0.0529 | log fold change Tl+ flux (F380Y/beta1) -0.00151 | log fold change Tl+ flux (F380Y/beta2Delta) -0.054
1.17: normalised cell number [11, 16]
0.469 and 0.0989 and -0.341: z-score [12, 19]

CC1(C)O[C@@H]2[C@@H](CO[C@@]3(COS(N)(=O)=O)OC(C)(C)O[C@@H]23)O1
0.627: z-score [12, 19]
1.11: normalised cell number [11, 16]
9480 and 11800: cell count ([15]; measured here: total cells with miR-34 induction, stronger effect = lower value)
inactive: nuclear beta-catenin stimulation ([1]; at 10 µM) -1.6% | insulin secretion stimulation [2] -0.2% | viability decrease [3] -4.2% | tube area decrease [4] 14.7% | GLP1 secretion stimulation [5] -0.1% | inhibition of viability [6] -8.2% | viability decrease (inhibition) [7] -0.9% | viability decrease (inhibition) [8] -7.1% | inhibition [9] 5.76% | mean signal [10] 229 | red/green cell ratio (normalised) [11] 1.43 | fold change ([15]; stronger effect = lower value, cell number ratio, induced over uninduced) 0.931 and 0.874 | z-score [12, 18] 0.776 | remaining NAD [13] 10 nM | luciferase signal [14] 24 AU | log fold change Tl+ flux (F380Y) -0.00202 | log fold change Tl+ flux (F380Y/beta1) 0.0196 | log fold change Tl+ flux (F380Y/beta2Delta) 0.0184
1.93 and 6.61: fold change ([15]; measured here: relative caspase fold change +Dox/-Dox)
0.6%: nuclear beta-catenin stimulation ([1]; stimulation, at 2 µM)
10200 and 13500: cell count ([15]; measured here: total cells without miR-34 induction)
1.58: normalised cell number [11, 17]
